Measurements: PubChem BioAssay (NCI)
Compounds without any hit were thinned out: in the full panel of roughly 83,000, 20% have a hit.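 Note: values are percent growth. 100 is the growth of untreated cells, values between 100 and 0 indicate rising inhibition; between -100 and 0 indicates cell death.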 A number with no mark means an inactive call. Active and inactive are the calls of the source.

What follows are compounds tested on HCC-2998 colon (assay: NCI-60 one-dose screen, 48 h (100 = growth as untreated, 0 = no growth, -100 = all killed)). Details: 10 µM unless noted.
Protocol: Growth inhibition of the HCC-2998 human tumor cell line is measured as a screen for anti-cancer activity. Cells are grown in 96 well plates and exposed to the test compound for 48 hours. Compounds are tested at a single concentration, which is 10^-5 M for most compounds. The reported endpoint is percent growth (GI% or GIPRCNT), where numbers from 0 - 100% represent growth inhibition, and numbers from -100% - 0 represent cell death. For example, a value of 40 represents 60% growth inhibition. A value of 0 means no net growth occurred over the course of the experiment. A value of -40 indicates 40% of cells at the beginning of the experiment died by the end of the experiment. A value of -100 means all cells are dead at the end of the experiment.
NCI-60 Human Tumor Cell Lines Screen was performed using the standard one-dose NCI protocol, which is described in more detail at https://dtp.cancer.gov/discovery_development/nci-60/default.htm.
Compounds with GIPRCNT values below 10 were considered active. Activity score was based on GIPRCNT using the following formula: […]
Score is 0 for GIPRCNT values of 100 or above, 50 for GIPRCNT values of 0, and 100 for GIPRCNT values of -100.

SMILES | growth
O=C(c1nc2ccccc2[nH]1)C1C(c2cccc([N+](=O)[O-])c2)C2CC3CCCCC3N2[C@@]12C(=O)Nc1cc(Cl)ccc12 (stereo not given in full) | 23.9%
COc1cc(C(C)n2cc(-c3ccccc3)nn2)ccc1OC1CCCC1 (stereo not given) | 70.4%
Cc1c(C(=O)OCCO)cc(-c2ccc(Cl)cc2)n1-c1ccc(Cl)cc1Cl | 100%
O=C(Cn1cc(COc2ncnc3c2cnn3-c2ccccc2)nn1)Nc1ccccn1 | 120%
COc1ccc(/C=C/C(=O)c2c(C)nc3ccccc3c2/C=C/c2ccccc2)c(OC)c1 | 92.1%
CC(C)[C@H](NC(=O)Cn1cc(C(=O)O)nn1)C(=O)O | 107%
N#CC(C#N)=Cc1c(-c2ccccc2)[nH]c2ccccc12 | 50.7%
NC1C(N)C(N)C1N (stereo not given) | 99.9%
O=C(c1nc2ccccc2[nH]1)C1[C@@H](c2cccc(O)c2)C2CC3CCCCC3N2[C@@]12C(=O)Nc1cc(Cl)ccc12 (stereo not given in full) | 33.8%
COc1ccc(-c2nsc3c2NC(=O)CC3c2cccc(OC)c2)cc1 (stereo not given) | 57.4%
COc1cc(C#N)cc2[nH]c(=O)oc12 | 105%
O=C(Nc1nc2c(s1)CCc1c-2c(Br)n(Cc2ccccc2)c1Br)c1ccccc1 | 99.1%
COc1cc(/C=C2\CN(C)C/C(=C\c3cc(CN4CCOCC4)c(O)c(OC)c3)C2=O)cc(CN2CCOCC2)c1O | 91%
O=S(=O)(c1ccc(NC(=S)NC23CC4CC(CC(C4)C2)C3)cc1)N1CCCCC1 | 114%
COc1ccc(C2=Nn3c(NN)nnc3SC2)cc1 | 111%
O=NN(C(=O)NC1CCC(C(=O)O)CC1)C1CCC(C(=O)O)CC1 (stereo not given) | 104%
O=C(Nc1ccc(N2CCNCC2)cc1)c1[nH]ncc1Nc1cc(C2CC2)ncn1 | 46.3%
O=C1OC(c2ccccc2)(c2ccccc2)c2ccsc21 | 127%
Cc1ccc(F)cc1NC(=O)c1cc(Cl)ccc1Nc1ccccc1 | 28.2%
Clc1ccc(Nc2nnc(-c3ccc4c(c3)OCO4)o2)cc1 | 98.6%

SMILES | growth
CCOC(=O)c1c2c(c(C)n1Cc1ccc(OC)cc1)-c1oncc1CC2 | 106%
COc1ccc2occ(C3=C(c4c[nH]c5ccccc45)C(=O)NC3=O)c2c1 | 74.5%
COc1ccc(-n2c(C(O)c3ccccc3)nn(CN3CCOCC3)c2=S)cc1 (stereo not given) | 106%
CCN1C(=O)N(CC)C2C1NN=c1s/c(=C3\C(=O)N(C(C)C)c4ccccc43)c(=O)n12 (stereo not given) | 20.3%
Cc1ccc2sc3c(NCCCNCCO)nc4ccccc4c3c(=O)c2c1 | -75.5% (active)
Cc1cccc2c(=O)c3c(sc12)c(N1CCNCC1)nc1ccccc13 | 47.5%
c1ccc2cc3c(Nc4ccc(N5CCOCC5)cc4)ccnc3cc2c1 | 109%
CCCCNc1nc(NC(C)(C)C)nc(NC(C)(C)C)n1 | 74.3%
O=C(CCc1nnc2sc(-c3ccc(Cl)cc3Cl)nn12)c1nc2ncccc2[nH]1 | -71.6% (active)
COc1ccc(Cn2c(Br)c3c(c2Br)-c2nc(NC(=O)c4ccc(OC)cc4)sc2CC3)cc1 | 108%
O=C1/C(=C/c2ccc(O)cc2)COc2ccc(O)c(O)c21 | 75.7%
COc1cc(/C=C2\CCC/C(=C\c3cc(CN4CCCCC4)c(O)c(OC)c3)C2=O)cc(CN2CCCCC2)c1O | 103%
COc1ccc(Cn2cc(Cn3cc(C=C4C(=O)NC(=O)NC4=O)c4ccccc43)nn2)cc1 | 109%
CC/C=C\C[C@H](O)C/C=C1/C(=O)C=C[C@@H]1C/C=C\CCCC(=O)OCCS(=O)(=O)c1ccccc1 | 53.4%
O=C(NC1C(O)OC(CO)C(O)C1O)NS(=O)(=O)c1ccc(Cl)cc1 (stereo not given) | 115%
COc1ccc(Nc2cc(C)nc(NCc3ccccc3)n2)cc1 | 21.2%
O=C(N=Nc1c(O)[nH]c2ccccc12)c1oc2ccccc2c1CN1CCN(c2ccccc2)CC1 | 33.6%
CCCCCCn1c(=N)n(CC(O)COc2cccc(C)c2)c2ccccc21 (stereo not given) | -87.1% (active)
O=c1nc2sc3nc4ccccc4cc3cc-2s1 | 106%
N[C@@H](CC/[N+]([O-])=N/O)C(=O)O | 112%
